# In PubChem BioAssay (Tox21):
# Inconclusive results are not listed. Unmarked numbers belong to inactive results. Unless noted, the call rests on the fitted dose curve.
# Tested on: not listed separately
# Assay: cAMP Responsive Elements (CRE) small molecule antagonists, cell-based qHTS assay (AID 1963591; active means well fitted inhibition curve with a large enough effect in the signal ratio in the repeat runs, not every such curve was filed as active; the % refers to the signal ratio)
# Details: CRE-bla HEK293T, beta-lactamase FRET ratio; series mostly up to 92.4 µM; activity change, negative = inhibition: at the top concentration
# Method in brief: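 Beta-lactamase reporter read by FRET substrate (LiveBLAzer B/G) after 2 h at room temperature. CRE-bla HEK293T cells had received compound plus 0.25 uM (final) NKH477 for 3 h at 37 °C.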
# On the % scale 0 is the no-effect control and ±100 the full control effect.
row,SMILES,"activity change, negative = inhibition"
1,O=C=NCC1CCCC(CN=C=O)C1 (stereo unspecified),3.13%
2,CC(CCO)CCCC(C)(C)O (stereo unspecified),0.956%
3,Cc1ccc2ccc3cccc4ccc1c2c34,20.6%
4,CCOc1ccc(NS(=O)(=O)c2ccc(N)cc2)nn1,3.31% [at 42.4 µM]
5,COC(=O)c1cc(Cl)cc(Cl)c1,-12.4%
6,Cc1[nH]c(C)c(Cl)c(=O)c1Cl,-0.412% [at 18.9 µM]
7,CCCNCCC,3.05%
8,COc1cc(N)ccc1C,0.83%
9,NCCCCCCNCCCCCCN,0.114%
10,CC(C)(C)C1CCCCC1=O (stereo unspecified),-0.122%
11,CC1(C)CC(O)CC(C)(C)N1[O],-2.77%
12,C=CCCCCCCCCCCCCCC,-3.11% [at 18.9 µM]
13,CCN1C=CN(C)C1C (stereo unspecified),-12.7%
14,CC[N+](C)(CC)CCOC(=O)C1c2ccccc2Oc2ccccc21,0.402% [at 42.4 µM]
15,NCCCN(CCO)CCO,5.36%
16,O=Cc1cc(O)ccc1Br,3.63%
17,O=CN(CCO)CCO,0.072%
18,CCC(CC)CO,-7.63%
19,CC/C=C\CC/C=C/CO,0.925%
20,Cc1ccccc1N=C(N)Nc1ccccc1C,14.9%
21,C1C2OC2C2C1C1CC2C2OC12 (stereo unspecified),0.339%
22,CCCCOC(=O)CCCCC(=O)OCCCC,-9.68%
23,C=C[Si](OC)(OC)OC,1.38%
24,CC(CC=O)CCCC(C)(C)O (stereo unspecified),0.819%
25,CCOC(=O)C1=NN(c2ccccc2)C(=O)C1,10.7%
26,Cc1c(Cl)cccc1Cl,-0.282%
27,O=C1c2cccc3c2[C@H](CCC3)CN1[C@@H]1CN2CCC1CC2,-8.83% [at 42.4 µM]
28,CN(C)CCOC(=O)C(c1ccccc1)C1(O)CCCC1 (stereo unspecified),4.22% [at 42.4 µM]
29,CCN1CCC[C@H]1CNC(=O)c1c(OC)ccc(Br)c1OC,0.459% [at 42.4 µM]
30,CCCCCCCCCCCCCCCC(=O)OCC,1.58%

# Target: Beta-2 adrenergic receptor (Homo sapiens) (UniProt P07550)
# Sequence (P07550 whole entry, looked up): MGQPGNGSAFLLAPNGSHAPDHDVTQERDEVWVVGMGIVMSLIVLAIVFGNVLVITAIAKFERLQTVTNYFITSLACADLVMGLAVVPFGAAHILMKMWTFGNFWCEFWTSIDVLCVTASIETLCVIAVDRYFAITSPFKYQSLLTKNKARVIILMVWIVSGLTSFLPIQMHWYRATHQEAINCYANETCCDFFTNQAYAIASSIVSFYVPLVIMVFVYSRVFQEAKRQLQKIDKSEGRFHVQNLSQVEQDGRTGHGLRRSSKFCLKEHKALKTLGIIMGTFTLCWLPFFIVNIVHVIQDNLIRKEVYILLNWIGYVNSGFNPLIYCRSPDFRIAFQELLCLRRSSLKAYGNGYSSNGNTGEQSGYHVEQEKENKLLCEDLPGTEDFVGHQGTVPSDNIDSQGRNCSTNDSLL
# Assay: Adrenergic beta2 receptor (ADRB2) small molecule antagonists, cell-based qHTS assay (AID 1963592); further: nearly all actives have a fitted effect of over 50% in size
# Details: CHO-ADRB2 cells, isoproterenol-stimulated cAMP HTRF ratio, 0.5 h; series mostly up to 92.4 µM; activity change, negative = inhibition: at the top concentration
# Method in brief: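 Cells (CHO, stable ADRB2 overexpression) incubated 18-20hr at 37C; compounds added from DMSO; agonist mix (1nM isoproterenol, 100uM IBMX, 25uM Ro-20-1724) added; 0.5hr RT; d2-cAMP and anti-cAMP-cryptate added; 1hr RT; 665/615 nm read.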
row,SMILES,"activity change, negative = inhibition"
1,O=C=NCC1CCCC(CN=C=O)C1 (stereo unspecified),2.08%
2,CC(CCO)CCCC(C)(C)O (stereo unspecified),-13.8%
3,Cc1ccc2ccc3cccc4ccc1c2c34,24.9%
4,CCOc1ccc(NS(=O)(=O)c2ccc(N)cc2)nn1,-13.8% [at 42.5 µM]
5,COC(=O)c1cc(Cl)cc(Cl)c1,-3.31%
6,Oc1cc2ccccc2c2ccccc12,-24.7%
7,Cc1ccc(-c2ncc(Cl)cc2-c2ccc(S(C)(=O)=O)cc2)cn1,-25.2% [at 42.5 µM]
8,Cc1[nH]c(C)c(Cl)c(=O)c1Cl,-0.0462% [at 19 µM]
9,CCCNCCC,0.954%
10,COc1cc(N)ccc1C,-17.7%
11,Cc1ccc2c(c1)CCCN2,0.232%
12,NCCCCCCNCCCCCCN,0.623%
13,CC(C)(C)C1CCCCC1=O (stereo unspecified),1.26%
14,CN(C)CCOCCO,1.89%
15,CC1(C)CC(O)CC(C)(C)N1[O],-5.94%
16,C=CCCCCCCCCCCCCCC,8.54% [at 19 µM]
17,CCN1C=CN(C)C1C (stereo unspecified),-4.14%
18,CC[N+](C)(CC)CCOC(=O)C1c2ccccc2Oc2ccccc21,0.984% [at 42.5 µM]

row,SMILES,"activity change, negative = inhibition"
1,O=Cc1cc(O)ccc1Br,-15.4%
2,O=CN(CCO)CCO,13.9%
3,CCN(C(=O)N(CC)c1ccccc1)c1ccccc1,3.52%
4,CCC(CC)CO,19.6%
5,CC/C=C\CC/C=C/CO,0.74%
6,CC(CSC(=O)c1ccccc1)C(=O)N1C[C@@H](Sc2ccccc2)C[C@H]1C(=O)O (stereo partly specified),10.2% [at 19 µM]
7,Cc1ccccc1N=C(N)Nc1ccccc1C,-5.54%
8,C1C2OC2C2C1C1CC2C2OC12 (stereo unspecified),3.77%
9,O=C1CCCCCCCCCCCC(=O)OCCO1,1.16%
10,CCCCOC(=O)CCCCC(=O)OCCCC,-6.51%
11,C=C[Si](OC)(OC)OC,0.0091%
12,CC(CC=O)CCCC(C)(C)O (stereo unspecified),-8.43%
13,Cc1c(Cl)cccc1Cl,6.1%
14,O=C1c2cccc3c2[C@H](CCC3)CN1[C@@H]1CN2CCC1CC2,-0.175% [at 42.5 µM]
15,CCCCC(CC)COC(=O)c1ccccc1 (stereo unspecified),-11.9%
16,CN(C)CCOC(=O)C(c1ccccc1)C1(O)CCCC1 (stereo unspecified),-4.64% [at 42.5 µM]
17,CCN1CCC[C@H]1CNC(=O)c1c(OC)ccc(Br)c1OC,-0.025% [at 42.5 µM]
18,CCCCCCCCCCCCCCCC(=O)OCC,0.439%
